Experimental data from PubChem BioAssay (NCATS).
Results filed as inconclusive are left out. Active and inactive are the calls of the source. Calls follow the shape of the dose curve; as a rule, active = well fitted activation curve with a large enough effect in the main read-out, with a control signal flat (not every such curve was filed as active); inconclusive = small, poorly fitted or top-dose-only effect, or effect the other way, or a change in a side signal; inactive = flat fitted curve, though single readings scatter.

The molecules below were run against 3',5'-cyclic-AMP phosphodiesterase 4B (Homo sapiens) (UniProt Q07343) (assay: qHTS Assay for Inhibitors of PDE-IV (AID 607; also: % of control where 0% means no effect)). Settings: HEK293 ACTOne CNG channel cells, membrane potential fluorescence; series mostly up to 22.9 µM; activation (PDE inhibition): at the top concentration.
Chain of 3',5'-cyclic-AMP phosphodiesterase 4B (Homo sapiens) (Q07343 whole entry, looked up): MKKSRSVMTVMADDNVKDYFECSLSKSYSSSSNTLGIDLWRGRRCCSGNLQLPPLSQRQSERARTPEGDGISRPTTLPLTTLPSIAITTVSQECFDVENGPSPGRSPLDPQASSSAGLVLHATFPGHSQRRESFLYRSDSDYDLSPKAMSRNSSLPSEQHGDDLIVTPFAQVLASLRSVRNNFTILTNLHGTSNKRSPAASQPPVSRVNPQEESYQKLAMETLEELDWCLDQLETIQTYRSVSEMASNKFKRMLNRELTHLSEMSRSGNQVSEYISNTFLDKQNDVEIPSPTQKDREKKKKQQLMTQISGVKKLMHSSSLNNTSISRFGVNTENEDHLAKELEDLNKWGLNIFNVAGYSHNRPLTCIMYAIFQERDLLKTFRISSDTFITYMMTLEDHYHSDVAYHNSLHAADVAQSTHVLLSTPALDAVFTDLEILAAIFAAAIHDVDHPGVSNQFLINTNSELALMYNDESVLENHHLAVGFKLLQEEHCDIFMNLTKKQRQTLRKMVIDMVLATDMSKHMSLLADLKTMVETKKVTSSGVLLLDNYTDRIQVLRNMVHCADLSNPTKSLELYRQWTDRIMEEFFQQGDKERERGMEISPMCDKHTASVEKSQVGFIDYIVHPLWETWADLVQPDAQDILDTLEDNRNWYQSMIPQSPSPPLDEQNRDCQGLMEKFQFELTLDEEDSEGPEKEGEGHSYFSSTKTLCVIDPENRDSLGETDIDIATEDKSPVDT
From the text: NIH Chemical Genomics Center [NCGC]
NIH Molecular Libraries Screening Centers Network [MLSCN]
The cyclic nucleotide phosphodiesterases (PDEs) are proteins that catalyze hydrolysis of 3', 5'-cyclic nucleotides, such as cyclic adenosine monophosphate (cAMP) and cyclic guanosine monophosphate (cGMP), to their corresponding 5'-nucleotide monophosphates. These enzymes play an important role in controlling cellular concentrations of cyclic nucleotides and have a central role in a variety of intracellular signaling events. cAMP PDEs are emerging as a promising class of drug targets in asthma and cardiovascular disease therapeutic areas.
There are no commercially available cell-based screening assays for PDE inhibitors: currently biochemical assays are done using pure substrates (cAMP or cGMP) and purified recombinant PDE enzymes. As with other biochemical screens on intracellular targets, false positives and false negatives may result from issues involving cell membrane permeability, cellular metabolism, and the like.
Here we report the development of a cell-based screening assay for cAMP phosphodiesterase (PDE) inhibitors. The assay is based on the BD ACTOne# technology (BD Biosciences) which utilizes a modified cyclic nucleotide-gated channel (CNG) to monitor intracellular cAMP changes in live cells. The CNG channel is localized on the plasma membrane, and opens when the intracellular cAMP level increases, resulting in ion flux and cell membrane depolarization. The influx of cations through the CNG channel can be quantified using membrane potential (MP) dyes. We modified the BD ACTOne technology to allow the detection of PDE inhibitors, and performed an inhibitor screen for PDE-IV, which is expressed endogenously in HEK293 cells. We optimized this assay in homogeneous 1536-well plate assay format for high throughput screening.
NCGC Assay Protocol Summary:
The medium contained 10% FBS (Invitrogen), 2 mM L-glutamine, and 250 ug/ml G418 (Cellgro) and 1 ug/ml puromycin (Clontech). ACTOneTM parental cells (BD Biosciences) were maintained in the same medium without puromycin.
The activity of the CNG channel was measured by BD ACTOneTM membrane potential dye kit (BD Biosciences). Forskolin, a positive control for cAMP activation and RO 20-1724, a PDE inhibitor, were both purchased from Sigma and solublized in DMSO.
Sequence,Parameter,Value,Description
1,Reagent,3 uL,1000 cells/well 1536 TC treated Black plate
3,Compound,0.5 uL,Kalypsys dispense RO 20-1724 100 uM final [A]
4,Reagent,3 uL,BD membrane potential dye
6,Compound,23 nL,Final concentration was 0.7nM to 22.9uM
8,Detector,EX 535 / EM 590 [B],Envision
Footnotes: [A] The stock 2 mM RO 20-1724 PDE inhibitor was made in 10 % DMSO. Parental cell line received 10 uM forskolin + 100 uM RO. [B] Envsion settings: Bottom Excitation 535/20 nm top emission 590/20, gain of 150 and 5 flashes per well.
Keywords: PDE, PDE-IV, cytotoxicity, flourescence, MLSMR, MLSCN, NIH Roadmap, qHTS, NCGC

Activation (PDE inhibition), inactive:
CCCC1(C(=O)OC)C=C2C(=C(C(C)C)C(=O)C2C)CN1 (stereo not given) 2.43%, O=c1c2ccccc2oc2cc(O)c([C@@H]3COC[C@@H](CO)[C@@H](O)[C@@H](O)[C@H]3O)c(O)c12 -5.96%, Cc1ccc(C[C@H](Cc2nc3ccccc3[nH]2)c2nc3ccccc3[nH]2)cc1 17.2%, Cc1cc(C(=O)N[C@@H](c2ccccc2)[C@]2(C)C[C@H]2[C@@H](C)C(=O)Nc2ccc3ccccc3c2)n(C)n1 18.2%, COC(=O)[C@@]1(Cc2ccc(OC)cc2)[C@H]2c3cc(C(=O)N4CCCC4)n(CCSCCO)c3C[C@H]2CN1C(=O)c1ccccc1 -0.855%, O=c1cc(-c2cccc(O)c2O)oc2ccccc12 5.1%, COCCNc1nc(-c2ccc(N(C)C)cc2)nc2ccccc12 1.58%, C[C@@]1(C(NC(=O)c2ccc(-c3ccccc3)cc2)c2ccc(Cl)cc2)C[C@H]1C1CCCCC1 (stereo not given in full) 9.87%, C[C@@H](C(=O)NCCc1c[nH]c2ccccc12)[C@@H]1C[C@@]1(C)[C@@H](NC(=O)OCc1ccccc1)c1ccccc1 1.3%, CCC/C=C(\CCC)C(NC(=O)c1ccc(C(F)(F)F)cc1)c1ccc(C(F)(F)F)cc1 (stereo not given) 29.1%, COC(=O)[C@@H]1C[C@H]1[C@@H](NC(=O)c1ccccc1)c1ccccc1 19.8%, C[C@@H](C(=O)NCCc1c[nH]c2ccccc12)[C@H]1C[C@]1(C)[C@H](NC(=O)OCc1ccccc1)c1ccccc1 10.2%, COC(=O)[C@@H]1C[C@H]1[C@@H](NS(=O)(=O)c1ccc(-c2ccccc2)cc1)c1ccccc1 17.1%, COc1cccc(-c2oc3ccccc3c(=O)c2O)c1 25.8%, CC(C)=C1C(=O)C(c2ccccc2)=C2CN3C(=O)N(CCc4ccccc4)C(=O)[C@]3(Cc3ccccc3)[C@H]21 28.7%, CCCCCC1=C2CNC(C)(C(=O)OC)C=C2C(C)C1=O (stereo not given) -6.94%, CC(C)C[C@@H](CC(=O)N[C@@H](CCC(=O)O)CC(=O)O)NC(=O)[C@@H]1CNCC[C@H]1NC(=O)C[C@@H](NC(=O)C[C@H](Cc1ccccc1)NC(=O)[C@@H]1CCCC[C@H]1N)C(C)C -1.1%, O=c1[nH]c(=O)n([C@H]2C[C@H](O)[C@H](CO)O2)cc1/C=C\Br -10.3%, COC(=O)[C@H]1C[C@@H]1[C@H](NC(=O)OCc1ccccc1)c1ccccc1 22.1%, CC(C)C[C@@H](CC(=O)N[C@@H](CCC(=O)O)CC(=O)O)NC(=O)[C@@H]1CNCC[C@H]1NC(=O)C[C@H](CCCN)NC(=O)C[C@H](Cc1c[nH]c2ccccc12)NC(=O)[C@@H]1CNCC[C@H]1N -2.39%, C#CCCCC(=O)Nc1ccccc1 7.41%, CCOC(=O)C1=C(C)NC(C)=C(C(=O)OC)[C@H]1c1cccc(Cl)c1Cl 19.9%, NCCC[C@@H](CC(=O)N[C@@H]1CCNC[C@H]1C(=O)N[C@H](CC(=O)N[C@@H](CCC(=O)O)CC(=O)O)Cc1ccccc1)NC(=O)C[C@H](Cc1c[nH]c2ccccc12)NC(=O)[C@@H]1CCCC[C@H]1N 2.72%, COC(=O)[C@@]1(Cc2ccccc2)[C@H]2c3cc(C(=O)N(C)C)n(CCN4CNCC4=O)c3C[C@H]2CN1C(=O)c1ccccc1 -5.04%, O=C(/C=C\c1ccc(O)cc1)c1ccc(O)cc1O 5.18%, C=C1CC[C@@H]2[C@](C)(CC[C@@H](O)[C@]2(C)CO)[C@@H]1C/C=C1/C(=O)OC[C@H]1O -4.63%, C=C(CO)[C@H]1Cc2c(ccc3c(=O)c4c(oc23)COc2cc(OC)c(OC)cc2-4)O1 -3.26%, CCC/C=C(\CCC)C(NS(=O)(=O)c1ccc(C(F)(F)F)cc1)c1ccccc1 (stereo not given) 21.6%, NCCC[C@@H](CC(=O)N[C@@H]1CCCC[C@H]1C(=O)N[C@H](CC(=O)N[C@@H](CCC(=O)O)CC(=O)O)Cc1c[nH]c2ccccc12)NC(=O)C[C@H](CO)NC(=O)[C@@H]1CCCC[C@H]1N 4.67%, CC(C)C[C@@H](CC(=O)N[C@@H](CCC(=O)O)CC(=O)O)NC(=O)[C@@H]1CNCC[C@H]1NC(=O)C[C@@H](NC(=O)C[C@H](CO)NC(=O)[C@@H]1CNCC[C@H]1N)C(C)C 18.8%, CC(C)C[C@@H](CC(=O)N[C@@H](CCCN)CC(=O)N[C@@H]1CCCC[C@H]1C(=O)N[C@H](CC(=O)N[C@@H](CCC(=O)O)CC(=O)O)CC(C)C)NC(=O)[C@@H]1CCCC[C@H]1N -10%, COC(=O)[C@H]1C[C@@H]1[C@H](NC(=O)c1cc(C)nn1C)c1ccccc1 -0.891%, COc1cc2nc(N3CCN(C(=O)[C@H]4COc5ccccc5O4)CC3)nc(N)c2cc1OC 10.9%, COC(=O)[C@@]1(Cc2ccc(OC)cc2)[C@H]2c3cc(C(=O)N4CCCC4)n(CCc4c[nH]c5ccc(O)cc45)c3C[C@H]2CN1C(=O)c1ccccc1 9.45%, C[C@@]1(C(NC(=O)Cc2ccc(C(F)(F)F)cc2)c2ccc(-c3ccccc3)cc2)C[C@H]1C1CCCCC1 (stereo not given in full) -2.64%, CC(C)C[C@@H](CC(=O)N[C@@H](CCC(=O)O)CC(=O)O)NC(=O)[C@@H]1CCCC[C@H]1NC(=O)C[C@@H](NC(=O)C[C@H](Cc1c[nH]c2ccccc12)NC(=O)[C@@H]1CCCC[C@H]1N)C(C)C -7.69%, CN(C)CCCO[C@H]1[C@H]([C@H](O)CO)O[C@H]2OC(C)(C)O[C@@H]21 3.19%, CC(C)C[C@@H](CC(=O)N[C@H](CC(=O)N[C@@H]1CCCC[C@H]1C(=O)N[C@H](CC(=O)N[C@@H](CCC(=O)O)CC(=O)O)Cc1ccccc1)C(C)C)NC(=O)[C@@H]1CCCC[C@H]1N -17.4%, CC(=O)S[C@@H]1CC2=CC(=O)CC[C@@]2(C)[C@H]2CC[C@]3(C)[C@H](CC[C@@]34CCC(=O)O4)[C@H]12 2.05%

Potency, inactive:
C/C=C\C[C@H](C)[C@H](O)[C@H]1C(=O)N[C@@H](CC)C(=O)N(C)CC(=O)N(C)[C@@H](CC(C)C)C(=O)N[C@@H](C(C)C)C(=O)N(C)[C@@H](CC(C)C)C(=O)N[C@@H](C)C(=O)N[C@@H](C)C(=O)N(C)[C@@H](CC(C)C)C(=O)N(C)[C@@H](CC(C)C)C(=O)N(C)[C@@H](C(C)C)C(=O)N1C
